# From PubChem BioAssay (NCI)
# The panel holds about 83,000 compounds, 20% with a hit somewhere; the sample as a whole holds those more often.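 Testing used 96-well plates and a 48-hour single-concentration exposure. Example: -40 means 40% of the starting cells died.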 The source made the active and inactive calls.
# Test system: SR leukemia
# Experiment: NCI-60 one-dose screen, 48 h (100 = growth as untreated, 0 = no growth, -100 = all killed)
# Conditions: 10 µM unless noted
# Protocol: Growth inhibition of the SR human tumor cell line is measured as a screen for anti-cancer activity. Cells are grown in 96 well plates and exposed to the test compound for 48 hours. Compounds are tested at a single concentration, which is 10^-5 M for most compounds. The reported endpoint is percent growth (GI% or GIPRCNT), where numbers from 0 - 100% represent growth inhibition, and numbers from -100% - 0 represent cell death. For example, a value of 40 represents 60% growth inhibition. A value of 0 means no net growth occurred over the course of the experiment. A value of -40 indicates 40% of cells at the beginning of the experiment died by the end of the experiment. A value of -100 means all cells are dead at the end of the experiment.
# NCI-60 Human Tumor Cell Lines Screen was performed using the standard one-dose NCI protocol, which is described in more detail at https://dtp.cancer.gov/discovery_development/nci-60/default.htm.
# Compounds with GIPRCNT values below 10 were considered active. Activity score was based on GIPRCNT using the following formula: […]
# Score is 0 for GIPRCNT values of 100 or above, 50 for GIPRCNT values of 0, and 100 for GIPRCNT values of -100.
row,SMILES,growth
1,C[C@H]1[C@H](C)CC[C@]2(CO)CC[C@]3(C)C(=CC[C@@H]4[C@@]5(C)Cc6c([nH]c7ccccc67)C(C)(C)[C@@H]5CC[C@]43C)[C@H]12,75.8% (inactive)
2,CS(=O)(=O)c1ccc(-c2cc3c(oc2=O)-c2ccccc2OC3O)cc1 (stereo not given),103% (inactive)
3,CC(c1ccccc1)n1ccnc1CO (stereo not given),104% (inactive)
4,Cc1c2c(cc[n+]1Cc1ccc(F)cc1)c1ccc(OCc3cccc(F)c3)cc1n2Cc1cccc(F)c1,-48.7% (active)
5,COc1ccc(C(O)c2cc3c(N)c(C(=O)Nc4ccc(Br)cc4)sc3nc2C)cc1 (stereo not given),-8% (active)
6,CC(C)Cc1ccc(C(C)C(=O)NCc2c[nH]c3ccc(Cl)cc23)cc1 (stereo not given),80.5% (inactive)
7,COc1ccc(NS(=O)(=O)c2ccc(C)cc2)c([N+](=O)[O-])c1,100% (inactive)
8,Clc1ccc(N2N=C(c3cccc(Nc4ccncc4)c3)CC2c2ccccc2)cc1 (stereo not given),51.7% (inactive)
9,COc1ccc(-c2nn(Cc3ccccc3)c3c2-c2oncc2CC3)cc1OC,63.2% (inactive)
10,Cc1cc(C(=O)Nc2ncnc3nc[nH]c23)no1,89.6% (inactive)
11,O=C1CCC(NC(=S)Nc2ccccc2)N1 (stereo not given),93.8% (inactive)
12,O=C1Nc2c(ccc(Cl)c2Cl)/C1=C/c1ccc([N+](=O)[O-])cc1,69.7% (inactive)
13,Clc1cc(Cl)cc(N2N=C(c3cccc(Nc4ccncc4)c3)CC2c2ccccc2)c1 (stereo not given),5.16% (active)
14,O=C1c2ccccc2C(=O)c2c(NCCN=Cc3ccccc3O)cccc21,-33.2% (active)
15,O=C1Nc2c(ccc(Cl)c2Cl)/C1=C/c1ccc(O)cc1,42% (inactive)
16,N#C/C(=C\c1ccc(Br)cc1)n1nnc2cccc(F)c21,10.1% (inactive)
17,CCCCCCC/C=C/[C@H]1O[C@]2(O)C(=O)C=C3C[C@@H](O[C@@H]4O[C@H](CO)[C@@H](O)C(O)[C@@H]4O)C[C@@H]3[C@H]2C=C1C (stereo not given in full),-26.4% (active)
18,C=C1C(=O)O[C@H]2[C@H]1CC/C(COC(=O)CCCc1c[nH]c3ccccc13)=C\CC[C@@]1(C)O[C@@H]21,1.59% (active)
19,COc1cccc2c1C(=O)c1c(O)c3c(c(O)c1C2=O)C[C@@](O)(C(=O)CO)C[C@@H]3O[C@H]1C[C@H](N)[C@@H](O)[C@H](C)O1,-2.27% (active)
20,COc1ccc(C(=O)c2cc3c(N)c(C(=O)Nc4ccc(Cl)cc4)sc3nc2C)cc1,36.4% (inactive)

row,SMILES,growth
1,CC(=O)OCCCCCNc1ccccc1,88.4% (inactive)
2,Clc1ccc(C2CC(c3cccc(Nc4ccncc4)c3)=NN2c2ccc(Cl)cc2)cc1 (stereo not given),2.85% (active)
3,O=C(Nc1ccc2cc3ccc(NC(=O)NC4CCCCC4)cc3nc2c1)NC1CCCCC1,-0.865% (active)
4,O=S(=O)(c1ccccc1)N1CCCc2ccccc21,103% (inactive)
5,CCC(C)N(CCNc1cc(OC)cc2cccnc12)CCC(C)C (stereo not given),51.8% (inactive)
6,COc1ccc(C(O)c2cc3c(N)c(C(=O)Nc4ccccc4)sc3nc2C)cc1 (stereo not given),-15.3% (active)
7,CS(=O)(=O)c1ccc(-c2cc(-c3nnc(SCC(=O)Nc4ccc(C(=O)/C=C/c5ccc(Cl)cc5)cc4)n3-c3ccccc3)c3ccccc3n2)cc1,94.1% (inactive)
8,CCc1nc(C)cn1C(=O)OCc1nc2nc(Cl)nc(N3CCOCC3)c2[nH]1,-16.1% (active)
9,COc1ccc(Cn2nc(-c3cc(OC)c(OC)c(OC)c3)c3c2CCc2cnoc2-3)cc1OC,1.81% (active)
10,FCc1nc2nc(Cl)c(Cl)nc2[nH]1,95.9% (inactive)
11,CC(C)(C)OC(=O)N1CCN(c2ccc(N)cc2)C(=O)C1,81.2% (inactive)
12,O=c1nc2n(nc1/C=C/c1ccco1)CC(c1ccc(Cl)cc1)=NN2,45% (inactive)
13,CS(=O)(=O)Nc1cc(-c2ccc3ncnc(Nc4ccc5[nH]ncc5c4)c3c2)cnc1Cl,63.2% (inactive)
14,O=C(Nc1nc2ccc(S(=O)(=O)Nc3ccc(C4(C(F)(F)F)CC4)cc3)cc2[nH]1)c1cnccn1,20% (inactive)
15,COc1cc2oc(-c3cccc(C(=O)Nc4ccc(Cl)cc4)c3)cc(=O)c2c(OC)c1OC,8.67% (active)
16,Cc1c([N+](=O)[O-])cc(C(C)(C)C)cc1[N+](=O)[O-],106% (inactive)
17,O=CNc1cc(Cl)cc(Cl)c1,90.3% (inactive)
18,COc1ccc(-c2nc(SCC(C)C)nc(N/N=C(/C)c3ccc(OC)c(OC)c3)c2C#N)cc1,70.9% (inactive)
19,COc1cc(C2CC(c3cccc(Nc4ccncc4)c3)=NN2c2ccc(Cl)cc2)cc(OC)c1OC (stereo not given),2.48% (active)
20,COc1ccc(/C=C\c2nc3ccccc3s2)cc1OP(=O)(O)O,16.7% (inactive)
